According to PubChem BioAssay (NCI):
Compounds without any hit were thinned out: in the full panel of roughly 83,000, 20% have a hit.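 Compound tested at a single concentration for 48 hours in 96-well plates; a percent growth value below 10 was scored as active.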 Calls of active or inactive are those of the source.

Columns and labels:
Assay in all cases: NCI-60 one-dose screen, 48 h (100 = growth as untreated, 0 = no growth, -100 = all killed)
Settings in all cases: 10 µM unless noted
[1] = system: NCI-H23 lung
[2] = system: NCI-H226 lung
[3] = system: NCI-H322M lung
[4] = system: HOP-62 NSCLC
[5] = system: NCI-H460 lung
[6] = system: HOP-92 NSCLC
[7] = system: NCI-H522 lung
[8] = system: A549/ATCC NSCLC
[9] = system: 786-0 renal
[10] = system: COLO 205 colon
[11] = system: DU-145 prostate
[12] = system: K-562 leukemia
[13] = system: MALME-3M melanoma
[14] = system: MDA-MB-231 breast
[15] = system: RXF 393 renal
[16] = system: SF-268 CNS
[17] = system: SF-295 CNS
[18] = system: SF-539 CNS
[19] = system: UACC-257 melanoma
[20] = system: M14 melanoma

Measured: growth

CCN=Cc1c(O)c(O)c(C(C)C)c2cc(C)c(-c3c(C)cc4c(C(C)C)c(O)c(O)c(C=NCC)c4c3O)c(O)c12
inactive: [1] 24.9% | [2] 80.4% | [3] 48.3% | [4] 51.3% | [5] 26% | [6] 16.3% | [7] 43.3% | [8] 27.2% | [9] 72.5% | [11] 53% | [12] 16.4% | [13] 75.1% | [14] 50.5% | [15] 68.2% | [16] 44.7% | [17] 29.5% | [18] 55.2% | [19] 85.2% | [20] 61.6%
active: [10] 7.89%

Cc1nc(Cl)cc(N(c2cc(Cl)nc(C)n2)c2ncc(C(=O)Nc3c(C)cccc3Cl)s2)n1
inactive: [1] 78.2% | [2] 59.3% | [3] 52.2% | [4] 39.4% | [5] 59.5% | [7] 53.7% | [8] 50.5% | [9] 40.1% | [10] 67.7% | [11] 76.5% | [13] 62.5% | [14] 24% | [16] 47% | [17] 50.4% | [18] 38.9% | [19] 79.6% | [20] 79.6%
active: [6] -33.5% | [12] 6.72% | [15] 3.03%

NC(=O)CC1C=CCC1 (stereo not given)
inactive: [1] 94.5% | [2] 99.4% | [3] 108% | [4] 103% | [5] 101% | [6] 106% | [7] 97.9% | [8] 80.1% | [9] 96.5% | [10] 114% | [11] 102% | [12] 96% | [13] 97.8% | [14] 102% | [15] 111% | [16] 102% | [17] 98.3% | [18] 93.3% | [19] 90.4% | [20] 102%

O=C(N/N=C/c1ccc([N+](=O)[O-])cc1)c1ccc(Br)o1
inactive: [1] 95.5% | [2] 100% | [3] 129% | [4] 119% | [5] 105% | [6] 101% | [7] 88.5% | [8] 92.7% | [9] 91.7% | [10] 116% | [11] 126% | [12] 114% | [13] 106% | [14] 113% | [15] 90.3% | [16] 111% | [17] 83% | [18] 97.8% | [19] 107% | [20] 107%

CC1Cc2c(Cl)ncnc2N(C)c2ccc(Cl)cc21 (stereo not given)
active: [2] -5.56% | [6] 8.05% | [7] -68.3% | [9] 8.16% | [10] -77.6% | [14] -39.8% | [15] 0.883% | [19] 4.86%
inactive: [1] 13.5% | [3] 36.8% | [4] 13.6% | [5] 19.2% | [8] 17.9% | [11] 40.9% | [12] 14.7% | [13] 22.6% | [16] 18.8% | [17] 20.2% | [18] 28.1% | [20] 11.1%

COc1cc2c(c(Br)c1N)-c1cc(Br)c(N)cc1C2=O
active: [2] -24.1%
inactive: [1] 49.9% | [3] 71.2% | [4] 60.8% | [5] 45.7% | [6] 54.9% | [7] 70.5% | [8] 83.5% | [9] 58.8% | [10] 79.3% | [11] 79.1% | [12] 94.9% | [13] 76.7% | [14] 29.2% | [15] 69.9% | [16] 61.6% | [17] 57.2% | [18] 37% | [19] 92.3% | [20] 91.1%

O=C1CN(Cc2ccc(C(=O)NO)cc2)C(=O)[C@@H](Cc2ccccc2)N1
inactive: [1] 100% | [2] 104% | [3] 102% | [4] 102% | [5] 103% | [6] 102% | [7] 98.2% | [8] 96.4% | [9] 95.8% | [10] 114% | [11] 111% | [12] 98% | [13] 94% | [14] 102% | [15] 112% | [16] 99.7% | [17] 99.3% | [18] 99.7% | [19] 93.2% | [20] 107%

COc1ccc2[nH]c(C(=O)N3CCN(C(=O)OCc4ccc5c(Br)cc(Br)c(O)c5n4)CC3)cc2c1
active: [1] -78.2% | [2] -84.3% | [3] -87.1% | [4] -67% | [5] -60.3% | [6] -83.9% | [7] -78.4% | [8] -79.5% | [9] -93% | [10] -83.1% | [11] -97.8% | [12] 2.19% | [13] -95.3% | [14] -84.6% | [15] -87.9% | [16] -80.2% | [17] -87.8% | [18] -99.8% | [19] -59.1% | [20] -77.9%

Fc1ccc(NC(=S)c2ccccc2)cc1
inactive: [1] 104% | [2] 99.1% | [3] 106% | [4] 113% | [5] 107% | [6] 86.5% | [7] 96.3% | [8] 98.8% | [9] 99.5% | [10] 113% | [11] 106% | [12] 105% | [13] 96.2% | [14] 102% | [15] 109% | [16] 99% | [17] 95.8% | [18] 97.6% | [19] 98.9% | [20] 100%

COc1ccc(C(=O)c2nccc3cc(OC)c(OC)cc23)cc1OC
active: [19] -11.2%
inactive: [1] 51.9% | [2] 97% | [3] 120% | [4] 95.3% | [5] 103% | [6] 78.5% | [7] 33.4% | [8] 98.3% | [9] 109% | [10] 126% | [11] 104% | [12] 103% | [13] 103% | [14] 85% | [15] 99.4% | [16] 89.3% | [17] 92.6% | [18] 94.3% | [20] 89.3%

c1ccc(-c2nc(N3CCCNCC3)c3nc(-c4ccccc4)oc3n2)cc1
active: [5] -50.1% | [8] -38.8% | [10] -79.2% | [11] -18.4% | [12] 0.76% | [14] -3.19%
inactive: [1] 22.3% | [2] 49.9% | [3] 93.7% | [4] 78.2% | [6] 42.4% | [7] 26.4% | [9] 67% | [13] 76.9% | [15] 27.1% | [16] 52% | [17] 96.2% | [18] 76.3% | [19] 100% | [20] 95.7%

Cc1cnc(N)nc1OCCNC(=O)c1cccc(-c2ccc(S(=O)(=O)Nc3ccc4c(c3)N(C(=O)C3CC3)CCC4)cc2)c1
inactive: [1] 72.4% | [2] 72% | [3] 87.5% | [4] 79.8% | [5] 75.4% | [6] 41% | [7] 70.1% | [8] 79.7% | [9] 82.3% | [10] 99.1% | [11] 90.2% | [12] 58.8% | [13] 120% | [14] 89.5% | [15] 88.3% | [16] 74.5% | [17] 77.9% | [18] 92% | [19] 84.1% | [20] 80.1%

C=C(C)[C@@H]1CC[C@]2(C(=O)NCCCCCCN(CCCN)CCCN)CC[C@]3(C)[C@H](CC[C@@H]4[C@@]5(C)CC[C@H](OCCCN)C(C)(C)[C@@H]5CC[C@]43C)[C@@H]12
inactive: [1] 77.4% [100 µM] | [2] 111% [100 µM] | [3] 80.7% [100 µM] | [4] 93.2% [100 µM] | [6] 76.1% [100 µM] | [7] 88.8% [100 µM] | [8] 46.2% [100 µM] | [9] 61.9% [100 µM] | [10] 18.9% [100 µM] | [11] 55% [100 µM] | [13] 43.7% [100 µM] | [14] 37.3% [100 µM] | [15] 69.6% [100 µM] | [16] 99.1% [100 µM] | [17] 92.2% [100 µM] | [18] 79.9% [100 µM] | [19] 88% [100 µM] | [20] 106% [100 µM]
active: [5] -16.2% [100 µM] | [12] 1.52% [100 µM]

O=C(Nc1ccc(Oc2ccc(F)cc2)c(Cl)c1)c1cccnn1
inactive: [1] 62.3% | [2] 55% | [3] 87.6% | [4] 84.2% | [5] 76.8% | [6] 66.5% | [7] 61.8% | [8] 65.5% | [9] 105% | [10] 112% | [11] 76.7% | [12] 55.5% | [13] 105% | [14] 88.1% | [15] 82.6% | [16] 80.4% | [17] 73.4% | [18] 85.5% | [19] 64.3% | [20] 114%

C[n+]1cccc(NC(=O)c2ccc3ccc4ccc(C(=O)Nc5ccc[n+](C)c5)nc4c3n2)c1
inactive: [1] 32.3% | [3] 37.3% | [4] 21.3% | [6] 57.5% | [9] 76.2% | [10] 75.3% | [12] 35.8% | [13] 81.4% | [14] 33.2% | [15] 33% | [16] 53.3% | [18] 37.7% | [19] 94.4% | [20] 53.6%
active: [2] 5.55% | [5] -7.42% | [7] -19% | [8] -3.45% | [11] 9.79% | [17] 5.59%
